From PubChem BioAssay AID1159580 (chemical genetic matrix, 2015)
Values joined by “and” are separate entries in the source; they are usually repeats but may differ in a detail not shown here. Equal entries are not always repeated. Hit rate of the full screen: of about 5,500 compounds, about 2,000 (36%) were called active. Inconclusive results (about 18%) are left out. No stated cut-off is given here; in the data, active means normalized growth mostly below about 0.91 (no sharp cut-off); inconclusive means no clear call, values can overlap the other calls; inactive means mostly above about 0.92. This is one part of the list.

Experiment: chemical genetic growth profiling, strain panel (AID 1159580);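 further: tested at 20 µM; growth read once vehicle control cultures reached saturation at 30 °C; 1 = growth at the plate median or of vehicle wells; lower values mean less growth of the strain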
Conditions: S. cerevisiae deletion strains, growth OD

Measured: normalized growth

NC(N)=NS(=O)(=O)c1ccc(N)cc1
inactive: locus YAL021C, strain ccr4, active compounds read low 0.976 | locus YAL026C, strain drs2, active compounds read low 0.991 | locus YAL030W, strain snc1, active compounds read low 0.979 | locus YBL061C, strain skt5, active compounds read low 0.991 | locus YBR009C, strain hhf1, active compounds read low 0.981 | locus YBR021W, strain FUR4, active compounds read low 1.02 | locus YBR023C, strain chs3, active compounds read low 0.981 | locus YBR171W, strain sec66, active compounds read low 0.994 | locus YBR229C, strain ROT2, active compounds read low 1.01 | locus YBR231C, strain swc5, active compounds read low 0.993 | locus YBR279W, strain paf1, active compounds read low 0.986 | locus YCL011C, strain gbp2, active compounds read low 0.981 | locus YCL016C, strain dcc1, active compounds read low 0.983 | locus YCL029C, strain bik1, active compounds read low 1 | locus YCL061C, strain MRC1, active compounds read low 1.01 | locus YCL069W, strain vba3, active compounds read low 0.991 | locus YCR088W, strain abp1, active compounds read low 0.992 | locus YDL005C, strain med2, active compounds read low 0.987 | locus YDL035C, strain GPR1, active compounds read low 1.02 | locus YDL040C, strain nat1, active compounds read low 0.975 | locus YDL074C, strain BRE1, active compounds read low 1.04 | locus YDL101C, strain DUN1, active compounds read low 1.02 | locus YDL134C, strain PPH21, active compounds read low 1.01 | locus YDL185W, strain tfp1, active compounds read low 1 | locus YDL192W, strain arf1, active compounds read low 0.996 | locus YDR001C, strain nth1, active compounds read low 0.99 | locus YDR069C, strain doa4, active compounds read low 0.986 | locus YDR101C, strain arx1, active compounds read low 0.995 | locus YDR137W, strain rgp1, active compounds read low 1.03 | locus YDR150W, strain NUM1, active compounds read low 1.02 | locus YDR159W, strain sac3, active compounds read low 0.992 | locus YDR162C, strain NBP2, active compounds read low 1.01 | locus YDR195W, strain ref2 0.934 | locus YDR297W, strain sur2, active compounds read low 0.984 | locus YDR318W, strain mcm21, active compounds read low 0.998 | locus YDR334W, strain swr1, active compounds read low 0.979 | locus YDR335W, strain msn5, active compounds read low 0.992 | locus YDR388W, active compounds read low 0.999 | locus YDR392W, strain spt3, active compounds read low 0.99 | locus YDR502C, strain sam2, active compounds read low 0.997 | locus YEL003W, strain gim4, active compounds read low 0.99 | locus YEL037C, strain rad23, active compounds read low 0.983 | locus YEL061C, strain CIN8 (second series), active compounds read low 0.974 | locus YEL061C, strain CIN8, active compounds read low 1.01 | locus YER015W, strain faa2, active compounds read low 0.985 | locus YER016W, strain bim1, active compounds read low 0.987 | locus YER110C, active compounds read low 0.993 | locus YER111C, strain swi4, active compounds read low 0.993 | locus YER155C, strain BEM2 (second series), active compounds read low 0.987 | locus YER155C, strain BEM2, active compounds read low 1.01 | locus YER167W, strain BCK2, active compounds read low 1 | locus YFR010W, strain ubp6, active compounds read low 0.99 | locus YGL078C, strain dbp3, active compounds read low 0.987 | locus YGL086W, strain mad1, active compounds read low 1.01 | locus YGL167C, strain pmr1, active compounds read low 0.987 | locus YGL173C, strain kem1, active compounds read low 0.988 | locus YGL227W, strain vid30, active compounds read low 0.974 | locus YGL240W, strain doc1, active compounds read low 0.997 | locus YGL248W, strain PDE1, active compounds read low 1.03 | locus YGL253W, strain hxk2, active compounds read low 0.986 | locus YGR078C, strain PAC10, active compounds read low 1.04 | locus YGR135W, strain pre9, active compounds read low 0.989 | locus YGR252W, strain gcn5, active compounds read low 0.963 | locus YHR013C, strain ard1, active compounds read low 0.961 | locus YHR027C, strain rpn1, active compounds read low 0.976 | locus YHR030C, strain SLT2, active compounds read low 1.01 and 0.978 | locus YHR079C, strain IRE1 (second series), active compounds read low 0.99 | locus YHR079C, strain IRE1, active compounds read low 0.97 | locus YHR094C, strain hxt1, active compounds read low 0.988 | locus YHR129C, strain ARP1, active compounds read low 1.02 | locus YHR142W, strain chs7, active compounds read low 0.988 | locus YHR200W, strain rpn10, active compounds read low 0.985 | locus YIL066C, strain RNR3, active compounds read low 1.03 | locus YIL073C, strain SPO22, active compounds read low 0.989 | locus YIL125W, strain kgd1, active compounds read low 0.989 | locus YIR030C, strain dcg1, active compounds read low 0.994 | locus YJL092W, strain hpr5, active compounds read low 0.991 | locus YJL095W, strain BCK1 (second series), active compounds read low 0.988 | locus YJL095W, strain BCK1, active compounds read low 1.05 and 0.986 | locus YJL115W, strain asf1, active compounds read low 0.966 | locus YJL129C, strain trk1, active compounds read low 0.984 | locus YJL134W, strain LCB3, active compounds read low 1 | locus YJL154C, strain vps35, active compounds read low 0.986 | locus YJL164C, strain tpk1, active compounds read low 0.984 | locus YJL166W, strain qcr8, active compounds read low 0.98 | locus YJL168C, strain set2, active compounds read low 0.996 | locus YJL187C, strain SWE1 (second series), active compounds read low 1.03 | locus YJL187C, strain SWE1, active compounds read low 0.989 | locus YJR043C, strain POL32, active compounds read low 1.05
